Results from PubChem BioAssay AID1224921 (Broad Institute, 2016).
In all, about 1,400 compounds went through this assay and about 350 (25%) were called active. Roughly 2% stayed inconclusive and do not appear here. How the calls were made is not given here. Not all results are given here. Entries with a potency or affinity are not part of this list.

Experiment: C. difficile growth inhibition, confirmation, 4-point retest (AID 1224921);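 further: plate controls were DMSO wells for no effect and levofloxacin 16 µg/mL wells for full effect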
Conditions: Clostridioides difficile clinical isolate growth, OD600, 24 h, stronger effect = lower value; at 30 µM unless noted

Max activity, inactive:
O=C(C[C@H]1C[C@@H]2c3cc(NC(=O)Nc4ccc(C(F)(F)F)cc4)ccc3O[C@@H]2[C@H](CO)O1)NCc1ccc2c(c1)OCO2 9.19%
C[C@@H]1CN([C@@H](C)CO)S(=O)(=O)c2ccc(C#CCC3CCCC3)cc2O[C@H]1CN(C)C(=O)c1ccccn1 25.9%
CO[C@H]1CN(C)C(=O)c2ccc(NC(=O)C3CC3)cc2OC[C@@H](C)N(Cc2cccc(F)c2)C[C@H]1C 15.9%
CO[C@H]1CN(C)C(=O)c2ccc(NC(=O)c3ccc(F)cc3)cc2OC[C@@H](C)N(C(=O)CN(C)C)C[C@@H]1C -6.76% [at 0.5 µM]
C[C@H]1CN([C@@H](C)CO)S(=O)(=O)c2ccc(C#CC3CC3)cc2O[C@@H]1CN(C)Cc1cccnc1 36.4%
COc1ccccc1C#Cc1ccc2c(c1)O[C@@H](CN(C)Cc1ccncc1)[C@H](C)CN([C@H](C)CO)S2(=O)=O 34.5%
CO[C@@H]1CN(C)C(=O)c2cc(NC(C)=O)ccc2OC[C@@H](C)N(CCc2ccccc2)C[C@@H]1C 18.4%
CO[C@@H]1CN(C)C(=O)c2ccc(NC(=O)c3nc4ccccc4s3)cc2OC[C@H](C)N(Cc2ccncc2)C[C@H]1C 21.3%
COc1ccc(NC(=O)Nc2ccc3c(c2)[C@H]2C[C@H](CC(=O)N4CCc5ccccc5C4)O[C@@H](CO)[C@H]2O3)cc1 -11.6% [at 0.5 µM]
CCCC(=O)Nc1ccc2c(c1)OC[C@@H](C)N(C(=O)Cc1cccnc1)C[C@@H](C)[C@H](OC)CN(C)C2=O -13.6% [at 1.95 µM]
COCC(=O)N(C)C[C@@H]1Oc2cc(C#Cc3ccccc3)ccc2S(=O)(=O)N([C@@H](C)CO)C[C@@H]1C 7.66%
CO[C@@H]1CN(C)C(=O)c2ccc(NC(=O)c3nc4ccccc4s3)cc2OC[C@@H](C)N(Cc2cccnc2)C[C@@H]1C 29.5%
CO[C@H]1CN(C)C(=O)c2cc(NC(=O)c3ccccc3)ccc2OC[C@@H](C)N(C)C[C@H]1C 10.4%
Cc1ccc(S(=O)(=O)N2C[C@@H](O)COC[C@@H]3O[C@@H](CC(=O)NCC4CCCCC4)CC[C@H]32)cc1 22.7% [at 8 µM]
Cc1ccc(S(=O)(=O)N2C[C@H](O)COC[C@H]3O[C@H](CC(=O)NCc4ccc(Cl)c(Cl)c4)CC[C@@H]32)cc1 26.4% [at 8 µM]
COc1ccc(S(=O)(=O)N2C[C@@H](O)COC[C@H]3O[C@H](CC(=O)NCc4ccc(Cl)c(Cl)c4)CC[C@@H]32)cc1 33.9% [at 0.5 µM]
C[C@H](CO)N1C[C@H](C)[C@H](CN(C)Cc2cccnc2)Oc2cc(C#CC3CCCCC3)ccc2S1(=O)=O 30.4%
C[C@@H]1CN([C@@H](C)CO)C(=O)Cc2cc(N(C)C)ccc2O[C@@H]1CN(C)Cc1ccc(-c2ccccc2)cc1 57.8%
C[C@@H]1CN([C@H](C)CO)C(=O)c2cc(-c3ccccc3)cnc2O[C@@H]1CN(C)Cc1ccccn1 -13.1% [at 1.95 µM]
O=C(C[C@@H]1C[C@@H]2c3cc(NC(=O)Nc4ccc(C(F)(F)F)cc4)ccc3O[C@@H]2[C@H](CO)O1)NCc1ccc2c(c1)OCO2 9.21% [at 1.95 µM]
CC(C)NC(=O)N[C@H]1CC[C@H](CC(=O)NCCCN(C)C)O[C@H]1CO -16.5% [at 1.95 µM]
C[C@@H]1CN([C@H](C)CO)C(=O)c2c(c3ccccc3n2C)-c2ccccc2CO[C@@H]1CN(C)S(=O)(=O)c1cccc(F)c1 42% [at 35 µM]
